Assay [1] can be described thus: anti-His antibody binders, primary screen, artefact control for SMM control protein annotation, biochemical, small-molecule microarray, 635 nm fluorescence (AID 1128).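 Also: score merges feature fluorescence with signal-to-noise for each printed compound spot.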 The settings on record: anti-His Alexa647 antibody binding, higher = more signal.
Assay [2] deals with Human papillomavirus type 1a E7 protein (residues 1-88). The assay can be described thus: HPV1a E7 small-molecule binders, primary screen, biochemical, small-molecule microarray, residues 1-88, 635 nm (AID 1129). The settings on record: small-molecule microarray binding, fluorescence 635 nm; higher = more signal.
For assay [3], the target named is Focal adhesion kinase 1 (Homo sapiens) (UniProt Q05397). Kind of assay: small-molecule microarray binders of FAK, primary screen, biochemical, 635/667 nm fluorescence, BSA, DTT (AID 1130).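 Also: composite of spot emission at 667 nm and signal to noise over triplicate slides.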 The conditions noted are these: PTK2 binding, 635 nm fluorescence, higher = more signal.
Assay [4] concerns Fibrinogen (Alexa647-labelled). Kind of assay: fibrinogen binders on compound microarrays, profiling panel, artefact control for SMM control-protein annotation, biochemical, small-molecule microarray, 635/667 nm fluorescence (AID 1131).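 Also: z-score merges 667 nm fluorescence with per-spot signal-to-noise over triplicate slides.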 The settings on record: fibrinogen-A647 binding fluorescence, higher = more signal.
The target in assay [5] is Follistatin (Homo sapiens) (UniProt P19883). The assay can be described thus: follistatin binders on small-molecule microarrays, primary screen, biochemical, small-molecule microarray, 635/667 nm fluorescence (AID 1132). The settings on record: FST binding, 635 nm fluorescence, higher = more signal.
For assay [6], the target named is Fibroblast growth factor 2 (Homo sapiens) (UniProt P09038). Kind of assay: FGF2 binders on small-molecule microarrays, primary screen, biochemical, small-molecule microarray, 635/667 nm fluorescence (AID 1133). The settings on record: small-molecule microarray binding, FGF2, fluorescence 635/667; higher = more signal.
Assay [7] can be described thus: mitochondrial membrane potential change in A549 cells, profiling panel, cell-based, JC-1 fluorescence, basal, 24 h, 100 nL (AID 1138).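 Also: A549 lung adenocarcinoma cells under basal conditions with no added stimulus; test concentration not given here.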 The settings on record: higher = more signal.
Another assay has as its system Lefty1. Kind of assay: Lefty1 binders on small-molecule microarrays, primary screen, biochemical, small-molecule microarray, 635/667 nm fluorescence (AID 1139). The conditions noted are these: small-molecule microarray binding, fluorescence 635/667; higher = more signal.
Assay [8] relates to wheat germ agglutinin (Triticum aestivum), Alexa647-labelled. The assay can be described thus: wheat germ agglutinin binders on compound microarrays, profiling panel, artefact control for SMM control-protein annotation, biochemical, small-molecule microarray, 635/667 nm fluorescence (AID 1140).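 Also: score merges 667 nm feature emission with signal to noise over triplicate slides.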 The settings on record: WGA-A647 binding, 635 nm fluorescence, higher = more signal.

Assay [9] concerns the target Luciferin 4-monooxygenase (Photinus pyralis) (UniProt P08659). Kind of assay: firefly luciferase enzyme inhibitors, primary screen, biochemical, luminescence, purified enzyme, 2006 set (AID 1141).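 Also: cell-free assay with purified firefly luciferase at 100 ng per well in PBS; test concentration not given here.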 The conditions noted are these: SteadyGlo luminescence, 30 min, higher = more signal, called active from +8 up or from −8 down.
Assay [10] deals with Wnt5a (protein binding on small-molecule microarray). Kind of assay: Wnt5a binders on small-molecule microarray, primary screen, biophysical, 635/667 nm fluorescence (AID 1142).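 Also: fluorescence read at 667 nm with signal to noise per printed feature.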 The conditions noted are these: 635 nm fluorescence, higher = more signal.
A short description of assay [11]: cell viability in Huh7 cells, primary screen, cytotoxicity control for HCV replication inhibitor project, CellTiter-Glo luminescence, basal, 48 h (AID 1143).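 Also: Huh7 hepatoma cells carrying a hepatitis C replication reporter with no stimulus; test concentration not given here.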 The conditions noted are these: Huh7 HCV replicon, higher = more signal, called active from +8 up or from −8 down.
Assay [12] is described as follows: P. aeruginosa biofilm formation inhibitors, primary screen, PAO1 strain, BacTiter-Glo luminescence, LB-PBS (AID 1144). The conditions noted are these: 12 h, higher = more signal.
Assay [13] is described as follows: CREB reporter modulators without forskolin, primary screen, cell-based, PC12, CRE-LacZ reporter, unstimulated (AID 1145). The settings on record: no forskolin, luminescence, 4.5 h, higher = more signal, called active from +8 up or from −8 down.
The nature of assay [14]: CREB reporter modulators under forskolin, primary screen, cell-based, PC12, CRE-LacZ reporter, forskolin-stimulated (AID 1146).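 Also: PC12 cells with 6xCRE LacZ reporter stimulated by forskolin 10 µM; beta-galactosidase reporter signal reflecting CREB driven transcription.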 The conditions noted are these: luminescence, 4.5 h, higher = more signal, called active from +8 up or from −8 down.
Assay [15] deals with Streptavidin (Streptomyces avidinii) (UniProt P22629). Kind of assay: streptavidin binders on small-molecule microarray, primary screen, artefact control for SMM compound annotation, biophysical, 635/667 nm fluorescence (AID 1147).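 Also: signal reflects streptavidin binding to arrayed compounds as a control protein.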 The settings on record: streptavidin binding, higher = more signal.
Assay [16] in a line: small-molecule binders of probe aInhba, primary screen, biochemical, small-molecule microarray, 635/667 nm fluorescence (AID 1148).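 Also: score merges 667nm spot fluorescence with signal-to-noise for antibody binding to printed compounds.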 The settings on record: higher = more signal.
The target in assay [17] is Torsin-1A (Homo sapiens) (UniProt O14656). The assay can be described thus: torsin A binders from cell lysate, primary screen, small-molecule microarray, wild-type, 635/667 nm (AID 1149). The settings on record: COS7 hTOR1A-WT lysate, 635 nm fluorescence, higher = more signal.
The target is the same in assay [18]. The assay can be described thus: small-molecule binders of mutant TOR1A in lysate, primary screen, cell lysate, small-molecule microarray, COS7 lysate, 635/667 nm fluorescence (AID 1150).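 Also: score pools 667 nm emission and signal to noise measuring lysate protein binding.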 The conditions noted are these: COS7 hTOR1A mutant lysate, 635 nm fluorescence, higher = more signal.
The test system of assay [19] is Sonic hedgehog protein (Shh). The assay can be described thus: small-molecule binders of Shh protein, primary screen, biochemical, small-molecule microarray, 635/667 nm fluorescence (AID 1151).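 Also: Shh protein binding to compounds spotted on small-molecule microarray slides; score combines spot fluorescence intensity with signal-to-noise across triplicate slides.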 The conditions noted are these: small-molecule microarray binding, 635 nm fluorescence; higher = more signal.

The structures appear in SMILES notation. Activity calls are given as the source filed them. Unless noted, no rule for the calls is given here.

Fibroblast growth factor 2 (Homo sapiens), sequence (P09038 whole entry, looked up): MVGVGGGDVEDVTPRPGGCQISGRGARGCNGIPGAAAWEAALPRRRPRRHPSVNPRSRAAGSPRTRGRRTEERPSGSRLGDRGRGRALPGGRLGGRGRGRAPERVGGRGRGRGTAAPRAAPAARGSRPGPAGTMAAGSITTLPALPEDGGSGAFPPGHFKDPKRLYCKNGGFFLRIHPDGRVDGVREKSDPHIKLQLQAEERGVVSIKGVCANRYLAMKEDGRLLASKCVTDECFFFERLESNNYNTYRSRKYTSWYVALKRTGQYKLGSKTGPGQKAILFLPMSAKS
Torsin-1A (Homo sapiens), sequence (O14656 whole entry, looked up): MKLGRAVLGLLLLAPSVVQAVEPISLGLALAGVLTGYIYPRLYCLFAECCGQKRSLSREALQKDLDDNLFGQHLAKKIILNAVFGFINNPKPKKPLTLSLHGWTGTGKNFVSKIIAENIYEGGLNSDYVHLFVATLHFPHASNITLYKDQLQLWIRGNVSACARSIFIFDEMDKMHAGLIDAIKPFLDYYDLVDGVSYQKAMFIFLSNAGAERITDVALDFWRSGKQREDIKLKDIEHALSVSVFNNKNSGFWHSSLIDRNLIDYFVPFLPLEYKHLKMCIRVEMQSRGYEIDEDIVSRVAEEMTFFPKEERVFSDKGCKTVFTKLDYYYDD
Luciferin 4-monooxygenase (Photinus pyralis), sequence (P08659 whole entry, looked up): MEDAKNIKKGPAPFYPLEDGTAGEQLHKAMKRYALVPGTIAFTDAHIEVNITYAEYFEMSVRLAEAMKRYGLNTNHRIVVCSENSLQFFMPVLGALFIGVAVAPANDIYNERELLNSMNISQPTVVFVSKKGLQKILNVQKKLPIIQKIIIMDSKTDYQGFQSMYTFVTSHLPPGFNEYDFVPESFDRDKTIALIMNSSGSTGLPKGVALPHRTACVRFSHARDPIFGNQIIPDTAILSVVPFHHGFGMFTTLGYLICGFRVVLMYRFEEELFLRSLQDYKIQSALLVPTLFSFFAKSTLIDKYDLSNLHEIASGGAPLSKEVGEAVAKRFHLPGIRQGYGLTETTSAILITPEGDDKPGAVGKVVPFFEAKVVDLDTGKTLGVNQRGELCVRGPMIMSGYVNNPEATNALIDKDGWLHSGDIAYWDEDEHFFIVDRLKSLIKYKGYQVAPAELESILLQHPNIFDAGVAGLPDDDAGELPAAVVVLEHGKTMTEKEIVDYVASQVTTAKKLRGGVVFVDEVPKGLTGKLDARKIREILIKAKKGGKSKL
Streptavidin (Streptomyces avidinii), sequence (P22629 whole entry, looked up): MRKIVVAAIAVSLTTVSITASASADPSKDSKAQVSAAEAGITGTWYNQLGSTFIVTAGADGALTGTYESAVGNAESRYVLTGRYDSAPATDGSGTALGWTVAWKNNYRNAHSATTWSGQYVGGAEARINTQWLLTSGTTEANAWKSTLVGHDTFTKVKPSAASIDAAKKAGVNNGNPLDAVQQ
Focal adhesion kinase 1 (Homo sapiens), sequence (Q05397 whole entry, looked up): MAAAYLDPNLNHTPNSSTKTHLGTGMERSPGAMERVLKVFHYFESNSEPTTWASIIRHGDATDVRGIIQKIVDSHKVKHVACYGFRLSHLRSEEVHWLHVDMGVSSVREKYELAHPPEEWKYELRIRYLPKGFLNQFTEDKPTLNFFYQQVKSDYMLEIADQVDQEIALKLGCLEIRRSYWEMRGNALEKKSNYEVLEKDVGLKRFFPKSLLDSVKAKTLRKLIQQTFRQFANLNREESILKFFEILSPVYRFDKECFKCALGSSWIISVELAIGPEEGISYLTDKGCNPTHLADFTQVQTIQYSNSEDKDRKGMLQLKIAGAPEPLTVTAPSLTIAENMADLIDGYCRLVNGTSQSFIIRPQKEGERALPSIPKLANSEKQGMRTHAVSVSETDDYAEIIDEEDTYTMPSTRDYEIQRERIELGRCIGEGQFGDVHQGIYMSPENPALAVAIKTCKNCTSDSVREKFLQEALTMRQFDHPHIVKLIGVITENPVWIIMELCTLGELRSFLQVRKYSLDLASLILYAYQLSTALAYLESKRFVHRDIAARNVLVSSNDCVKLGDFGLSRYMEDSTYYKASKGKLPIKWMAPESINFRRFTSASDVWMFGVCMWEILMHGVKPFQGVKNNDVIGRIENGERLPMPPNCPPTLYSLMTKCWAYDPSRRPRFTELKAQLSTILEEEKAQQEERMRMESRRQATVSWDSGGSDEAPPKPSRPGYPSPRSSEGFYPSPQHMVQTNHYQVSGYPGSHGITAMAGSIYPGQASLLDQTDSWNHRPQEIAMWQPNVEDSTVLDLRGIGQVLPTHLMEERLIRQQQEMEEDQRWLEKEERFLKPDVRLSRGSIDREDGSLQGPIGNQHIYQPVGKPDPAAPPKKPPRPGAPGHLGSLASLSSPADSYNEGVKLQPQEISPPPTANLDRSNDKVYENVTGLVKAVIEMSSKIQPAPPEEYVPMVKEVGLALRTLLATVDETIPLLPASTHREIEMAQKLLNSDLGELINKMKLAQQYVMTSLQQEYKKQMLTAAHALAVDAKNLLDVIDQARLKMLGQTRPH
Follistatin (Homo sapiens), sequence (P19883 whole entry, looked up): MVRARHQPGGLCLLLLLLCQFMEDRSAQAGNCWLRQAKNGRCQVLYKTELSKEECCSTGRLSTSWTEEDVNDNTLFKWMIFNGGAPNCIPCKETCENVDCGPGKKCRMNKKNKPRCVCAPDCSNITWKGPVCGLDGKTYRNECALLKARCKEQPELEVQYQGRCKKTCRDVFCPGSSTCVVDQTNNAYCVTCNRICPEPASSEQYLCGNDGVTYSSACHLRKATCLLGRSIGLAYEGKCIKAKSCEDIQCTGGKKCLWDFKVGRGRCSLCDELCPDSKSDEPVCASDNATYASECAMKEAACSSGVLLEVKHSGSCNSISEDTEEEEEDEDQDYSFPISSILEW

In the case of `COc1ccc([Si](C)(C)[C@@H]2[C@@H](CC(=O)N3Cc4ccccc4C[C@H]3CO)O[C@]3(C(=O)N(C)c4c(Br)cc(C)cc43)[C@H]2C)cc1`, the composite z-score in assay [1] amounted to 0.333; in assay [2] it was 1.13; in [3], 0.341; in assay [4], 0.76; in [5], 1.35; in [6], 1.65. Further, the composite z-score in the assay on Lefty1 is 1.56; in assay [8], 1.03; in assay [10], 0.251; in assay [15] it was 0.813; in assay [16], -0.0645; with Torsin-1A (Homo sapiens) [17] it was 1.01. In addition, the composite z-score with Torsin-1A (Homo sapiens) [18] came out at 1.19; in [19], 2.14. In addition, the z-score in [7] was 0.595; in assay [9] it was -0.178 (inactive); in assay [11], -5.91 (inactive); in assay [12] it was -1.41 (inactive); in assay [13], 6.12 (inactive); in assay [14], 0.0739 (inactive).

In the case of `C=C(C)C1C(=C)CN([C@H](CO)c2ccccc2)C1=O` (stereo not given in full), the composite z-score in [1] is 0.0639; in assay [2], -0.534; in assay [3], -0.521; in assay [4], -0.0803; in [5] it was 0.189; in assay [6] it was -0.158. The composite z-score with Lefty1 is 0.587; in assay [8] it was -0.187; in assay [10], -0.231; in assay [15], -1.12; in assay [16], -0.103; with Torsin-1A (Homo sapiens) [17], -1.46. The composite z-score with Torsin-1A (Homo sapiens) [18] was -0.821; in [19] it was 1.28. Also, the z-score in [7] is -0.647; in assay [9], 1.01 (inactive); in [11], -0.677 (inactive); in assay [12], -0.65 (inactive); in [13] it was -0.141 (inactive); in assay [14], 0.176 (inactive).

As to `O=C(c1ccccc1)N1Cc2ccccc2[C@@H]2OC(c3ccc(OCCCO)cc3)=N[C@]2(Cc2ccccc2)C1=O`, the composite z-score in [1] stood at 2.33; in assay [2] it was 1.19; in assay [3] it was 0.319; in assay [4] it was 0.924; in [5] it was 1.32; in assay [6], 1.02. In addition, the composite z-score in the assay on Lefty1 stood at 0.838; in assay [8], 0.765; in [10] it was 0.624; in assay [15], 0.215; in [16] it was 0.188; with Torsin-1A (Homo sapiens) [17], 0.236. The values for the composite z-score (with Torsin-1A (Homo sapiens) [18]; in assay [19]) were 0.423 and 1.33, respectively. In addition, the z-score in [7] was -0.411; in [9], -0.976 (inactive); in assay [11] it was -3.55 (inactive); in assay [12], -0.554 (inactive); in assay [13], 1.35 (inactive); in [14] it was 0.715 (inactive).

`COCCCNC(=O)[C@@]1(Cc2ccccc2)N=C(c2ccc(OCCCO)cc2)O[C@H]1c1ccccc1`: the composite z-score in assay [1] stood at 3.17; in [2], 1.26; in assay [3], 0.102; in assay [4], 0.959; in assay [5] it was 0.448; in [6] it was 0.706. The composite z-score in the assay with Lefty1 was -0.559; in assay [8], 1.11; in assay [10], 1.3; in assay [15], 2.34; in assay [16] it was 0.786; with Torsin-1A (Homo sapiens) [17] it was 0.268. Also, the composite z-score with Torsin-1A (Homo sapiens) [18] came out at 1.16; in assay [19] it was 0.0157. Further, the z-score in assay [7] was 0.26; in assay [9], -0.391 (inactive); in assay [11], -1.99 (inactive); in assay [12], 0.669 (inactive); in assay [13], -0.0249 (inactive); in assay [14], -0.437 (inactive).

`CCOC(=O)[C@H]1C/C=C/C[C@H](C(=O)OCC)C(=O)O[C@H]2[C@@H](OC)O[C@H](CO)[C@@H](OC(=O)Nc3ccc(C#N)cc3)[C@@H]2OC1=O`: the composite z-score in assay [1] was 0.514; in assay [2], 0.45; in assay [3] it was 0.499; in assay [4], -0.274; in assay [5], 0.336; in assay [6] it was 0.121. Moreover, the composite z-score in the assay with Lefty1 is 0.519; in assay [8] it was 0.852; in assay [10], 0.121; in [15], -0.576; in [16], -0.128; with Torsin-1A (Homo sapiens) [17], 0.392. In addition, the composite z-score in the assay with Torsin-1A (Homo sapiens) [18] came out at 1.08; in assay [19] it was 0.673. Further, the z-score in assay [7] was -1.92; in assay [9], 0.215 (inactive); in assay [11] it was -6.66 (inactive); in [12], -2.89 (inactive); in assay [13], -1.29 (inactive); in assay [14], -1.66 (inactive).

The record behind these values is PubChem BioAssay.
